Source: PubChem BioAssay AID687030 (Broad Institute, 2013)
In all, about 1,400 compounds went through this assay and about 10 (0.7%) were called active. No rule for the calls is given here. The list is a sample of the results. Potency and affinity values are given separately.

assay: viability loss in BHK-21 cells – cell-based, plate reader, cherry-pick samples, cytotoxicity control, dose response (AID 687030); settings: series mostly up to 19.5 µM; activity change, negative = toxicity: at the top concentration;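 also: cells were exposed to compound for three days before reading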

SMILES	activity change, negative = toxicity
Cc1ccc(N(C)C(=O)N2CCN(S(=O)(=O)c3ccc(C)cc3)CC2)cc1	1.54% (inactive)
CCOC(=O)c1[nH]c2ccccc2c1NC(=O)c1ccc2c(c1)OCO2	-0.148% (inactive)
Cc1cccc(N(C(=O)Cn2nnc3ccccc32)C(C(=O)NC(C)(C)C)c2ccsc2)c1 (stereo not drawn)	-2.95% (inactive)
O=C(CNC(=O)N1CC(=O)Nc2ccccc21)NCc1ccc(F)cc1	0.609% (inactive)
Cc1noc(C)c1S(=O)(=O)N(C)C[C@H]1OCCCC[C@@H](C)Oc2ccc(NC(=O)Nc3ccc4c(c3)OCO4)cc2C(=O)N([C@@H](C)CO)C[C@H]1C	-2.3% (inactive)
CCOC(=O)c1[nH]c(C)c(C(=O)OCC(=O)N2CC(=O)Nc3ccccc32)c1C	-1.55% (inactive)
CC1CCCCN1CCCNC(=O)c1ccc2nc(N3CCCCC3)sc2c1 (stereo not drawn)	-1.24% (inactive)
CCOC(=O)c1sc(NC(=O)c2ccncc2)c(C#N)c1C	2.78% (inactive)
CC(C)C(=O)Nc1nnc(S(=O)(=O)N2CCc3ccccc32)s1	-1.38% (inactive)
Fc1ccc(CCN2CCN=C2Nc2ccccc2)cc1	-3.21% (inactive)
CCC(C)[C@H]1COCCS(=O)(=O)N1Cc1ccc(Br)cc1 (stereo partly drawn)	-1.52% (inactive)
O=C(N[C@@H]1C=C[C@H](CC(=O)N2CCc3ccccc3C2)O[C@@H]1CO)C1CCC1	3.49% (inactive)
COc1cc2cc(CCCOC(=O)CCC(=O)O)oc(=O)c2cc1OC	-0.198% (inactive)
CC1Cc2ccccc2N1S(=O)(=O)c1cnc(Cl)c(Br)c1 (stereo not drawn)	-8.32% (inactive)
O=C(O)c1cccc(-c2csc(C(O)c3ccc(F)c(F)c3)n2)c1 (stereo not drawn)	-1.2% (inactive)
O=C(O)c1ccccc1C(=O)NCc1c(Cl)cccc1Sc1ccc(Cl)cc1	2.35% (inactive)
COc1ccc(CCN2CC(C(=O)NCCc3cn[nH]c3)CCC2=O)cc1 (stereo not drawn)	-3.58% (inactive)
CNC(=O)C[C@H]1CC[C@@H]2[C@H](COc3ccc(NC(=O)c4ccc(F)c(F)c4)cc3C(=O)N2C)O1	2.5% [at 21 µM] (inactive)
COc1cc2c(cc1OC)CN(C(=O)CCOc1ccccc1C)CC2	1.41% (inactive)
N#Cc1cccnc1N1CCN(C(=O)c2ccccc2)CC1	-6.78% (inactive)
O=C(NCC[C@H]1CC[C@H](NS(=O)(=O)c2ccc(Oc3ccccc3)cc2)[C@@H](CO)O1)C1CC1	-1.83% (inactive)
CCCCCc1c(-c2ccccc2OC)ncn1CCc1ccccc1OC	-3.51% (inactive)

SMILES	activity change, negative = toxicity
O=C(Nc1cccc(S(=O)(=O)N2CCCCCC2)c1)c1ccc2ccccc2n1	1.68% (inactive)
Cc1ccc(C(=O)O/N=C(\N)c2ccccn2)cc1	-4.24% (inactive)
CCc1nc2ccc(C(=O)N(CC)CCN(C)C)cn2c1N(C)C(=O)c1cccc(OC)c1	11% (inactive)
C[C@@H]1CN([C@@H](C)CO)C(=O)c2cc(NS(=O)(=O)c3ccc(Cl)cc3)ccc2O[C@@H](C)CCCCO[C@H]1CN(C)CC1CC1	-1.91% (inactive)
O=C(c1ccncc1)N1CCCC(N2CCN(c3cccc(C(F)(F)F)c3)CC2)C1 (stereo not drawn)	1.83% (inactive)
O=C(c1cc(C2CC2)on1)N1CCCC(N2CCN(c3cccc(C(F)(F)F)c3)CC2)C1 (stereo not drawn)	1.75% (inactive)
O=S(=O)(NCc1c(Cl)cccc1Oc1ccccc1)c1ccccc1	-4.45% (inactive)
CCOc1ccc(C(=O)NCC(=O)N2CCCCCCC2)cc1	-5.62% (inactive)
O=C(O)C[C@H]1C=C[C@@H](NC(=O)CCN2CCCCC2)[C@@H](CO)O1	6.26% (inactive)
CC1CCOC(c2coc3ccccc3c2=O)O1 (stereo not drawn)	-2.55% (inactive)
COc1ccc(Br)cc1[C@H]1[C@H]2C=CC[C@@H](C)[C@@H]2C(=O)N1Cc1ccccc1	4.79% (inactive)
O=C(Nc1cccc(-n2cnnn2)c1)C1CCCN(C(=O)Cc2cccc(Cl)c2)C1 (stereo not drawn)	1.47% (inactive)
CC(C)CN(C(=O)c1cc(Cl)nc2ccccc12)c1c(N)n(Cc2ccccc2)c(=O)[nH]c1=O	4.68% (inactive)
O=C(O)[C@H]1[C@H](CO)[C@H]2Cn3c(ccc(/C=C/c4ccccc4)c3=O)[C@H]2N1C(=O)c1cnccn1	-3.31% (inactive)
CN(CC(=O)Nc1ccc(F)cc1)C(=O)COC(=O)c1nc(Cl)ccc1Cl	3.06% (inactive)
CC(C)(C)OC(=O)CNC(=O)c1[nH]cnc1C(=O)N[C@@H](Cc1ccccc1)C(=O)OC(C)(C)C	7.08% (inactive)
CCOc1ncccc1C(=O)NNC(=O)c1cccc(S(=O)(=O)Nc2ccccc2OC)c1	2.97% (inactive)
COc1cccc(N2CCN(C(=O)c3cccc(NC4=NC5CS(=O)(=O)CC5S4)c3)CC2)c1 (stereo not drawn)	-7.17% (inactive)
CC(=O)Nc1cccc2ncccc12	-1.27% (inactive)
COc1cc(NC(C)=O)c2ncccc2c1Br	7.72% (inactive)
OC(COC(c1ccc(F)cc1)c1ccc(F)cc1)CN1CCCC1 (stereo not drawn)	3.3% (inactive)
Cc1ccc(C(=O)Nc2ccc(CN3CCCCC3)cc2)c(C)c1	4.85% (inactive)

SMILES	activity change, negative = toxicity
CN1CCC2CC1c1cc(-c3ccc(C(F)(F)F)cc3)ccc12 (stereo not drawn)	6.96% (inactive)
O=C(C[C@@H]1CC[C@H]2[C@@H](COC[C@@H](O)CN2Cc2cccc(Cl)c2)O1)N1CCOCC1	-4.37% (inactive)
O=C(C[C@H]1CC[C@H]2[C@@H](COC[C@@H](O)CN2Cc2cccc(C(F)(F)F)c2)O1)NCc1ccc(F)cc1	3.27% (inactive)
C[C@@H]1CCCCO[C@H](CN(C)S(=O)(=O)c2ccccc2)[C@@H](C)CN([C@@H](C)CO)C(=O)c2cc(NC(=O)CCCN(C)C)ccc2O1	1.9% (inactive)
COc1ccc(S(=O)(=O)N(C)C[C@@H]2Oc3ccc(NS(=O)(=O)c4ccccc4)cc3C(=O)N([C@H](C)CO)C[C@H]2C)cc1	3.26% (inactive)
CCNC(=O)C[C@H]1CC[C@H]2[C@@H](COC[C@@H](O)CN2Cc2ccc(Cl)c(Cl)c2)O1	-6.91% (inactive)
CCNC(=O)C[C@H]1CC[C@H]2[C@@H](COC[C@H](O)CN2Cc2ccc(Cl)c(Cl)c2)O1	0.129% (inactive)
CCC1CN(S(=O)(=O)c2ccc3c(c2)NC(=O)CC(=O)N3)c2cc(Cl)ccc2O1 (stereo not drawn)	1.53% (inactive)
Cc1cc(OCC(=O)NC(Cc2c[nH]c3ccc(O)cc23)C(=O)O)c2c(C)c(C)c(=O)oc2c1 (stereo not drawn)	1.75% (inactive)
COc1cccc(CNC(=O)[C@@H]2CCCN2C(=O)[C@H]2CCCCN2C(=O)c2ccc(Cl)cc2)c1	-5.85% (inactive)
CCCCn1c(N)c(N(CC)C(=O)c2cc(C)cc(C)c2)c(=O)[nH]c1=O	-0.06% (inactive)
CC(C)CCC(O)(c1ccccc1)C(CN1CCOCC1)c1ccccc1 (stereo not drawn)	0.142% (inactive)
C[C@@H]1CCCCO[C@H](CN(C)S(=O)(=O)c2ccc(Cl)cc2)[C@H](C)CN([C@H](C)CO)C(=O)c2cc(N(C)C)ccc2O1	3.31% (inactive)
C=CCOc1ccccc1CN1CCC(Cc2ccccc2)CC1	-7.66% (inactive)
C[C@@H]1CCCCO[C@@H](CN(C)C(=O)c2ccccc2)[C@@H](C)CN([C@H](C)CO)C(=O)c2cc(NC(=O)CCC(F)(F)F)ccc2O1	1.72% (inactive)
CC1(C)CN(Cc2cccnc2)C(=O)[C@H]1CC(=O)Nc1ccc(Br)cc1	-3.75% (inactive)
Cc1cc(NC(=O)Cn2c(=O)oc3ccc(Cl)cc32)no1	-5.82% (inactive)
COc1cc(OC)cc(C(=O)Nc2ccc3nc4n(c(=O)c3c2)CCCC4)c1	-2.03% (inactive)
CC(C)(C)NC(=O)c1cccc(NC(=O)c2ccc3c(c2)C(=O)N(C(C)(C)C)C3=O)c1	3.1% (inactive)
CN(Cc1ccc(Cl)c(Cl)c1)C(=O)C1CC(=O)N(c2ccc3c(c2)OCCO3)C1 (stereo not drawn)	4.82% (inactive)
COc1ccc(CN2C(=O)CCC2(C)c2nnnn2Cc2ccccc2)cc1 (stereo not drawn)	-0.033% (inactive)
Cc1cc(C)c(OCCCNC2CCCC2)c(Br)c1	-1.02% (inactive)

SMILES	activity change, negative = toxicity
COc1cc(O)c(C(CC(=O)N2CCCC(C)C2)c2cc(OC)c(OC)c(OC)c2)c(OC)c1 (stereo not drawn)	-0.011% (inactive)
CN(C)c1ccc(CC(=O)N2CCCC(c3cc(C(=O)Nc4ccc(F)c(Cl)c4)no3)C2)cc1 (stereo not drawn)	-3.81% (inactive)
C/C=C/c1cnc2c(c1)C(=O)N([C@H](C)CO)C[C@H](C)[C@H](CN(C)S(=O)(=O)c1ccccc1)O2	-4.37% (inactive)
Cc1ccc(S(=O)(=O)N2CC[C@@H]3[C@H](CO)Nc4ccc(-c5ccccc5F)cc4[C@@H]32)cc1	1.83% (inactive)
COc1ccc(-c2ccc3c(c2)[C@H]2[C@H](CCN2C(=O)CN2CCOCC2)[C@@H](CO)N3)cc1	-1.16% (inactive)
Cc1ccc(CNC(=O)[C@H](C)N2C(=O)N3CCc4c([nH]c5ccccc45)[C@@]3(C)C2=O)cc1	2.09% (inactive)
C/C(=N/NC(=O)CCC(=O)Nc1cccc(Cl)c1)c1ccc(C)cc1	3.02% (inactive)
CC(C)(C)NC(=O)C(c1cccc2ccccc12)n1c(=O)c(-c2ccccc2)nc2ccccc21 (stereo not drawn)	-11.1% (inactive)
CCOc1ncccc1C(=O)OCC(=O)NCc1ccc(C(=O)OC)cc1	3.61% (inactive)
C[C@@H]1CCCCO[C@H](CN(C)C(=O)Nc2cccc3ccccc23)[C@@H](C)CN([C@@H](C)CO)C(=O)c2cc(NS(=O)(=O)c3cn(C)cn3)ccc2O1	-3.64% (inactive)
CCn1c(SCc2cccc(F)c2)nnc1-c1ccncc1	6.68% (inactive)
Cc1cccc(C)c1-n1nnnc1C1(C)CCC(=O)N1Cc1cccnc1 (stereo not drawn)	2.93% (inactive)
O=C(NCC1CCCCC1)[C@@H]1[C@@H](CO)[C@@H]2Cn3c(cccc3=O)[C@H]1N2CCc1ccccc1	-0.648% (inactive)
C[C@H]1CCCCO[C@H](CN(C)C(=O)Nc2ccc(C(F)(F)F)cc2)[C@@H](C)CN([C@@H](C)CO)C(=O)c2cc(NC(=O)C3CCCCC3)ccc2O1	3.54% (inactive)
OC(c1ccccc1)C(NCc1ccccc1)c1ccccc1 (stereo not drawn)	-0.633% (inactive)
CCC(=O)Nc1ccc(NC(=O)c2oc3ccccc3c2C)cc1	2.33% (inactive)
CC1(C)CC(NC(=O)COc2ccccc2Cl)CC(C)(C)N1	-3.56% (inactive)
O=C(NC1CCCC1)C(C1CC1)n1c(C2CCCC2)nc2ccccc21 (stereo not drawn)	5.11% (inactive)
CCOC(=O)c1ccc(S(=O)(=O)N2CCC(N3CCCCC3)CC2)cc1	4.69% (inactive)
CCc1ccc(NC(=O)N(CCCN2CCOCC2)Cc2cccs2)cc1	-5.74% (inactive)
COc1ccc(N(C(=O)c2cccnc2)S(=O)(=O)c2ccc(OC)c(OC)c2)cc1	3.7% (inactive)
CO[C@@H]1CN(C)C(=O)c2ccc(NC(C)=O)cc2OC[C@@H](C)N(S(C)(=O)=O)C[C@H]1C	5.12% (inactive)

SMILES	activity change, negative = toxicity
CCc1ccc2cc(C)cc(C)c2n1	4.74% (inactive)
COc1ccc(S(=O)(=O)Nc2ccc3c(c2)C(=O)N([C@@H](C)CO)C[C@@H](C)[C@H](CN(C)S(=O)(=O)c2ccc(Cl)cc2)O3)cc1	0.886% [at 21 µM] (inactive)
CCCn1c(-c2ccc[nH]c2=O)nc2cc(C)c(C)cc21	-8.05% (inactive)
C[C@H]1CCCCO[C@@H](CN(C)C(=O)Nc2cccc3ccccc23)[C@@H](C)CN([C@@H](C)CO)C(=O)c2cc(NC(=O)Cc3ccccc3)ccc2O1	-1.49% (inactive)
Cc1cccc(C(=O)N2CCC(=O)N([C@H](COCc3ccc(Cl)cc3)Cc3ccccc3)CC2)c1	-8.53% (inactive)
Cc1c(C(=O)Nc2ccccc2F)sc2ncn(CC(=O)N3CCOCC3)c(=O)c12	8.12% (inactive)
Cc1nc2ccc(C(=O)NC(C)(C)C)cn2c1N(C)C(=O)CCc1ccccc1	2.03% (inactive)
O=C(Nc1ccc2ccccc2c1)C(C1CC1)n1c(=O)c(-c2cc3ccccc3[nH]2)nc2ccccc21 (stereo not drawn)	-3.31% (inactive)
COc1ccc(CCC(C)NCc2ccc(F)cc2)cc1 (stereo not drawn)	1.5% (inactive)
CCCn1c(=N)n(CC(O)COc2ccc(C)cc2)c2ccccc21 (stereo not drawn)	-1.96% (inactive)
CCN(C(=O)COC(=O)c1cc2c(s1)CCCCC2)C1CCS(=O)(=O)C1 (stereo not drawn)	1.06% (inactive)
Cc1cc(C)n2c(NC3CCCC3)c(-c3cccnc3)nc2n1	2.56% (inactive)
CCOC(=O)C1CCN(Cc2c(C(=O)N3CCOCC3)nc3c(C)cccn23)CC1	5.72% (inactive)
CCCCC[C@H]1CN(CCc2ccccc2)C(=O)[C@@H]1CC(=O)NCc1ccc(OC)cc1	-0.393% (inactive)
CO[C@H]1CN(C)C(=O)c2cc(NC(=O)c3ccccc3F)ccc2OC[C@H](C)N(CC2CCOCC2)C[C@H]1C	-0.939% (inactive)
CC(=O)N[C@@H]1CC[C@H](CCNC(=O)C2CCCC2)O[C@H]1CO	-4.73% (inactive)
CC(C)NC(=O)Nc1ccc2c(c1)C(=O)N([C@@H](C)CO)C[C@H](C)[C@H](CN(C)C(=O)Nc1ccc3c(c1)OCO3)O2	9.73% (inactive)
COc1ccc(NC(=O)Nc2cccc3c2O[C@H](CN(C)S(=O)(=O)c2ccccc2)[C@H](C)CN([C@@H](C)CO)C3=O)cc1	-6.01% [at 21 µM] (inactive)
COc1ccc(S(=O)(=O)N2CCCC2C(=O)NCC(=O)Nc2cccc(Cl)c2C)cc1 (stereo not drawn)	-8.9% (inactive)
O=C(NCc1ccncc1)c1cccc(NS(=O)(=O)c2ccc(F)c(F)c2)c1	-0.321% (inactive)
